Experimental data as given in PubChem BioAssay (NCATS).
Records with an inconclusive call do not appear. Unmarked numbers belong to inactive results. The source made the active and inactive calls. Calls follow the shape of the dose curve; as a rule, active = well fitted inhibition curve with a large enough effect; inconclusive = small, poorly fitted or top-dose-only effect; inactive = flat fitted curve, though single readings scatter.

system: CRL-7250; test: Cytotoxic Profiling of Annotated Libraries Using Quantitative High-Throughput Screening (AID 1296008); settings: Five cell lines viability, CellTiter-Glo ATP luminescence, 48-72 h; max response: hits give low values; also: nearly all actives have a fitted effect of over 60% in size
Procedure, shortened: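 Compounds were pin-transferred onto cells and incubated 48 or 72 hr at 37 degree Celsius, 95% humidity. CellTiter-Glo was added, plates sat 10 min at room temperature, then ATP-coupled luminescence was imaged as the viability read-out.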
% is scaled to controls: 0 for no effect and ±100 for the full control effect.

| SMILES | max response | outcome |
| --- | --- | --- |
| O=C(/C=C/c1ccc(O)c(O)c1)O[C@@H]1[C@@H](O)[C@H](OC2CCCCC2O)O[C@H](CO)[C@H]1O (some centres not stated) | 4.08% |  |
| COc1cc(C(CO)CO[C@@H]2O[C@H](CO)[C@@H](O)[C@H](O)[C@H]2O)ccc1O (some centres not stated) | -15.6% |  |
| CC1(C)CC2C3=CCC4[C@@]5(C)CC[C@H](OC6OCC(O)C(OC7OC(CO)C(O)C(O)C7O)C6O)C(C)(C)C5CC[C@@]4(C)[C@]3(C)C[C@H](O)[C@@]2(CO)[C@H](OC(=O)c2ccccc2)C1 (some centres not stated) | -5.7% |  |
| C=C[C@@]1(C)CCC2=C([C@H]1OC(C)=O)[C@H](OC(C)=O)CC1[C@](C)(C(=O)OC)CC[C@H](OC(C)=O)[C@]21C (some centres not stated) | -6.44% |  |
| O=C(N[C@@H]1CC[C@@H](c2cccc(F)c2F)CN(CC(F)(F)F)C1=O)N1CCC(n2c(=O)[nH]c3ncccc32)CC1 | -4.99% |  |
| O=c1[nH]ccc2nc(-c3ccc(CN4CCC(c5nc(-c6ccccn6)n[nH]5)CC4)cc3)c(-c3ccccc3)cc12 |  | inactive |
| CC1=C2C[C@H]3OC(=O)[C@H](O)[C@@]4(O)[C@@H](C)[C@@H](O)[C@H](O)C([C@@]2(C)[C@H](O)[C@@H](O)C1)[C@@]34C (some centres not stated) | -2.09% |  |
| C=CC(C)(O)CC/C=C(\C)C(=O)O[C@@H]1[C@@H](O)[C@H](OC(C)(C=C)CC/C=C(\C)C(=O)O[C@@H]2O[C@H](CO)[C@@H](O)[C@H](O)[C@H]2O)O[C@H](CO)[C@H]1OC(=O)/C(C)=C/CCC(C)(O)C=C (some centres not stated) | 1.38% |  |
| CC(C)(O)C1OC1C1=CC(=O)C2(C)OC2C1O (configuration not stated) |  | inactive |
| CC1(C)CCC[C@]2(C)C1CC=C(CO)[C@H]2CC/C(=C/CO)CO (some centres not stated) | -11.4% |  |
| C[C@@]1(C(=O)O)CCC[C@@]2(C)C3=CC[C@H]4C[C@@]3(CC[C@H]12)CC4(O)CO (some centres not stated) | -19% |  |
| Cc1c(NC(=O)N2CCOCC2)ccc2c1c1ccccc1n2C(C)C |  | inactive |
| CC[C@H]1OC(=O)[C@H](C)[C@@H](O[C@H]2C[C@@](C)(OC)[C@@H](O)[C@H](C)O2)C(C)[C@@H](O[C@@H]2O[C@H](C)C[C@H](N(C)C)[C@H]2O)[C@](C)(O)C[C@@H](C)CN(C)[C@H](C)[C@@H](O)[C@]1(C)O (some centres not stated) | -0.571% |  |
| CC(C)c1ccc2c(c1)C(O)CC1C(C)(CO)CCCC21C (configuration not stated) | -14% |  |
| O=C1C[C@@]2(C(=O)N1)C(=O)N(Cc1ccc(Br)cc1F)C(=O)c1cccn12 | -0.124% |  |
| CC(=O)OC12CC(C)C(OC(=O)c3ccccc3)C1/C=C(/C)C(OC(=O)c1ccccc1)CC(=O)C(C)(C)/C=C/C(C)C2=O (configuration not stated) | -26.4% |  |
| COC(=O)C(CC1(O)c2ccccc2N2C(=O)C(C)(C)N(O)C21)n1cnc2ccccc2c1=O (configuration not stated) |  | inactive |
| C=C1[C@@H]2CC[C@@]3(C)[C@H](c4ccoc4)OC(=O)C[C@]13O[C@H]1CC(=O)C(C)(C)[C@H](C(O)C(=O)OC)[C@]12C (some centres not stated) | -0.794% |  |
| COC(=O)C1=COC(O[C@@H]2O[C@H](CO)[C@@H](O)[C@H](O)[C@H]2O)/C(=C\COC(=O)/C=C/c2ccccc2)C1CC(=O)OCCc1ccc(O)cc1 (some centres not stated) | -7.39% |  |
| COc1cc(C(C)=O)ccc1O[C@@H]1O[C@H](CO[C@@H]2OC[C@@H](O)[C@H](O)[C@H]2O)[C@@H](O)[C@H](O)[C@H]1O | 0.428% |  |
| CC1(C)[C@@H]2CC=C(CO[C@@H]3O[C@H](CO[C@@H]4OC[C@H](O)[C@H](O)[C@H]4O)[C@@H](O)[C@H](O)[C@H]3O)[C@H]1C2 | 0.583% |  |
| CCC(C)/C=C(C)/C=C/C(=O)C1CCC(O)C(C)(O)C1=O (configuration not stated) | 4.93% |  |
| O=C(/C=C/c1ccc(O)c(O)c1)O[C@H]1[C@H](OC2CCCCC2O)O[C@H](CO)[C@@H](O)[C@@H]1O (some centres not stated) | -3.22% |  |
| C=C1CCC2C(C)(C)CC(O)CC2(C)C1CCC(C)CCOC(=O)CCC(=O)O (configuration not stated) | -28.7% |  |
| O=C(O)CC(CCc1ccccc1)OC1OC(CO)C(O)C(O)C1O (configuration not stated) | -6.12% |  |
| CC(O)/C=C/C1(O)C(C)C(O)C(O[C@@H]2O[C@H](CO)[C@@H](O)[C@H](O)[C@H]2O)CC1(C)C (some centres not stated) | -7.69% |  |
| CC1(C)CC[C@]2(C(=O)O[C@@H]3O[C@H](CO)[C@@H](O)[C@H](O)[C@H]3O)CC[C@]3(C)C(=CCC4[C@@]5(C)C[C@@H](O)[C@H](O)[C@@](C)(CO)C5[C@H](O)C[C@]43C)C2[C@@H]1O (some centres not stated) |  | inactive |
